# Where “and” joins values, the source holds several entries; their conditions need not be identical. Equal entries are not always repeated. Inconclusive results are not listed. A call without a number means that no potency is given here. Calls of active or inactive are those of the source. Calls come from the whole dose curve; as a rule, active = well fitted curve in the direction sought with a large enough effect; inconclusive = small, poorly fitted or top-dose-only effect, or another doubt; inactive = no such curve, though single readings can be large; an effect the other way counts as inactive or inconclusive.
# Tests used:
# [1] = qHTS of pediatric cancer cell lines to identify multiple opportunities for drug repurposing: Primary screen for SJ-GBM2 cells (AID 1347091)
# Method in brief: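 Cell viability, CellTiter-Glo luminescence; 500-1,000 cells/well, 8- or 11-point titration, 48 h compound exposure at 37 degrees C, 5% CO2. Controls: DMSO neutral, bortezomib 2.3 µM final as positive.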
# [2] = qHTS of pediatric cancer cell lines to identify multiple opportunities for drug repurposing: Primary screen for A673 cells (AID 1347092); note: nearly all actives have a fitted effect of over 45% in size
# Method in brief: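 A673 cells (500-1,000 cells/well) were treated 48 hours at 37 degrees C with compounds at 11-point (0.78 nM to 46 µM) or 8-point (0.59 nM to 46 µM) dilutions. Viability read by CellTiter-Glo luminescence; concentration-response curves fitted.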
# [3] = qHTS of pediatric cancer cell lines to identify multiple opportunities for drug repurposing: Primary screen for SK-N-MC cells (AID 1347093)
# Method in brief: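 Metabolically active cells were quantified by ATP-dependent luminescence (CellTiter-Glo, 15 min at room temperature) following 48 h treatment. Cells had been plated at 500-1,000 per well and settled for 5 h beforehand.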
# [4] = qHTS of pediatric cancer cell lines to identify multiple opportunities for drug repurposing: Primary screen for BT-37 cells (AID 1347094)
# Method in brief: (§1)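 Following a 5-hour attachment period, cells at 500-1,000/well received compounds and were cultured for 48 hours. CellTiter-Glo was added and luminescence read to estimate viable, metabolically active cells.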
# [5] = qHTS of pediatric cancer cell lines to identify multiple opportunities for drug repurposing: Primary screen for NB-EBc1 cells (AID 1347095)
# Method in brief: as §1
# [6] = qHTS of pediatric cancer cell lines to identify multiple opportunities for drug repurposing: Primary screen for U-2 OS cells (AID 1347096); note: nearly all actives have a fitted effect of over 50% in size
# Method in brief: (§2)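 Cells (500-1,000/well) rested 5 h, then received compounds for 48 h; metabolically active cells were measured by CellTiter-Glo luminescence. Final concentrations spanned up to 46 µM (MIPE, 11-point) or 0.59 nM-46 µM (NPC, 8-point) in primary screens, 11-point in follow-ups.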
# [7] = qHTS of pediatric cancer cell lines to identify multiple opportunities for drug repurposing: Primary screen for Saos-2 cells (AID 1347097); note: nearly all actives have a fitted effect of over 40% in size
# Method in brief: as §1
# [8] = qHTS of pediatric cancer cell lines to identify multiple opportunities for drug repurposing: Primary screen for SK-N-SH cells (AID 1347098); note: nearly all actives have a fitted effect of over 65% in size
# Method in brief: as §2
# [9] = qHTS of pediatric cancer cell lines to identify multiple opportunities for drug repurposing: Primary screen for NB1643 cells (AID 1347099); note: nearly all actives have a fitted effect of over 50% in size
# Method in brief: as §1
# [10] = qHTS of pediatric cancer cell lines to identify multiple opportunities for drug repurposing: Primary screen for LAN-5 cells (AID 1347100)
# Method in brief: as §2
# Potency is the fitted concentration of half-maximal effect.
SMILES,Potency [1],Potency [2],Potency [3],Potency [4],Potency [5],Potency [6],Potency [7],Potency [8],Potency [9],Potency [10]
NC1CCC(Nc2nc(Nc3ccc(C(=O)N4CCCCC4)cc3)c3ncn(-c4cccc(F)c4)c3n2)CC1 (configuration not stated),inactive,inactive,inactive,inactive,inactive,inactive,inactive,inactive,inactive,inactive
CC1(C)Cc2c(sc(NC(=S)NC(=O)c3ccccc3)c2C(=O)O)CO1,inactive,23.5 µM (active),1660 nM (active),inactive,inactive,inactive,inactive,–,5.26 µM (active),inactive
Oc1ccc(C2=Cc3ccc(O)cc3OC2)cc1,5260 nM (active),2.35 µM (active),1660 nM (active),12.2 µM (active),1.66 µM (active),inactive,11.8 µM (active),–,9.35 µM (active),2.35 µM (active)
NC[C@@H]1O[C@@H](O[C@H]2[C@@H](O)[C@H](O[C@@H]3[C@@H](O)[C@@H](N)C[C@H](N)[C@H]3O[C@H]3O[C@H](CN)[C@@H](O)[C@@H](O)[C@H]3N)O[C@H]2CO)[C@H](N)[C@@H](O)[C@@H]1O,inactive,inactive,inactive,inactive,inactive,inactive,inactive,inactive,inactive,inactive
COc1ccc2cccc(CCNC(C)=O)c2c1,inactive,inactive,inactive,inactive,inactive,inactive,inactive,inactive,–,inactive
O=C1C(Cl)=C(NCCN2CCOCC2)C(=O)c2ncccc21,6620 nM (active),1.87 µM (active),7430 nM (active),3.43 µM (active),4.69 µM (active),5.9 µM (active),2.35 µM (active),7.64 µM (active),9.35 µM (active),8.33 µM (active)
CCN(CC)C(=O)c1ccc(O)c(OC)c1,inactive,inactive,inactive,inactive,inactive,inactive,inactive,inactive,inactive,inactive
CCN(CC)CCNC(=O)c1ccc(N)cc1,inactive,inactive,inactive,inactive,inactive,inactive,inactive,inactive,inactive,inactive
CC(=NNC(=S)N1CCC1)c1ccccn1,20.9 nM (active),0.0037 µM (active),1.3 nM (active),0.0054 µM (active),0.0166 µM (active),inactive,inactive,–,0.001 µM (active),0.935 µM (active)
CC1(C)CCC(CN2CCN(c3ccc(C(=O)NS(=O)(=O)c4ccc(NCC5CCOCC5)c([N+](=O)[O-])c4)c(Oc4cnc5[nH]ccc5c4)c3)CC2)=C(c2ccc(Cl)cc2)C1,2960 nM (active),18.7 µM (active),7.4 nM (active),27.3 µM (active),1.87 µM (active),18.7 µM (active),14.8 µM (active),–,0.0418 µM (active),1.05 µM (active)
O=C1NC(=O)C(c2ccccc2)(c2ccccc2)N1,inactive,inactive,inactive,inactive,inactive,inactive,inactive,inactive,inactive,inactive
C[C@@H](O)[C@H]1C(=O)N2C(C(=O)O)=C(S[C@@H]3CN[C@H](C(=O)N(C)C)C3)[C@H](C)[C@H]12,inactive,inactive,inactive,inactive,inactive,inactive,inactive,inactive,inactive,inactive
NC(N)=Nc1nc(CSCC/C(N)=N/S(N)(=O)=O)cs1,inactive,inactive,inactive,inactive,inactive,inactive,inactive,inactive,inactive,inactive
O=C(NC1CCOCC1)c1ccc(-c2cc(-c3cn[nH]c3-c3ccccn3)ccn2)cc1,inactive,inactive,inactive,inactive,inactive,inactive,inactive,inactive,inactive,inactive
Cc1cnc(C(=O)O)c[n+]1[O-],inactive,inactive,inactive,inactive,inactive,inactive,inactive,–,inactive,inactive
C[N+](C)(C)CC(=O)O,inactive,inactive,16600 nM (active),inactive,inactive,inactive,inactive,inactive,inactive,inactive

SMILES,Potency [1],Potency [2],Potency [3],Potency [4],Potency [5],Potency [6],Potency [7],Potency [8],Potency [9],Potency [10]
CCC(CC)[C@H](NC(C)=O)[C@@H]1[C@H](O)[C@@H](C(=O)O)C[C@@H]1N=C(N)N,inactive,inactive,inactive,inactive,inactive,inactive,inactive,inactive,inactive,inactive
C[N+](C)(C)CCCCCC[N+](C)(C)C,inactive,inactive,inactive,inactive,inactive,inactive,inactive,inactive,inactive,inactive
CC(C)C(=O)Oc1ccc(CO)cc1[C@H](CCN(C(C)C)C(C)C)c1ccccc1,inactive,inactive,inactive,inactive,inactive,inactive,inactive,inactive,–,inactive
O=C(CCCCCCC(=O)Nc1ccccc1)NO,1.33 µM (active) and 1.87 µM (active),3.35 µM (active) and 4.69 µM (active),1480 nM (active),5.5 µM (active) and 7.69 µM (active),1 nM (active) and 1.48 µM (active),3.35 µM (active) and 4.69 µM (active),4.73 µM (active) and 5.9 µM (active),2.73 µM (active) and 7.64 µM (active),944 nM (active) and 1.32 µM (active),1 nM (active) and 1.32 µM (active)
Cc1nnc(C(C)C)n1C1C[C@H]2CC[C@@H](C1)N2CC[C@H](NC(=O)C1CCC(F)(F)CC1)c1ccccc1 (some centres not stated),inactive,14.8 µM (active),4180 nM (active),inactive,inactive,inactive,inactive,inactive,18.7 µM (active),inactive
NS(=O)(=O)c1cccc2c1C(=O)c1cccc(O)c1C2=O,590 nM (active),0.372 µM (active),935 nM (active),0.432 µM (active),0.833 µM (active),0.59 µM (active),0.264 µM (active),30.4 µM (active),1.05 µM (active),1.05 µM (active)
C[N+]1(C)[C@@H]2CC(OC(=O)[C@H](CO)c3ccccc3)C[C@H]1[C@H]1O[C@@H]12 (some centres not stated),inactive,inactive,inactive,inactive,inactive,inactive,inactive,inactive,–,inactive
CC=CC(=O)N(CC)c1ccccc1C,inactive,inactive,inactive,30.6 µM (active),14.8 µM (active),inactive,inactive,–,–,–
CCC(=O)O[C@]1(C(=O)CO)CC[C@H]2[C@@H]3CCC4=CC(=O)CC[C@]4(C)[C@@H]3CC[C@@]21C,inactive,inactive,inactive,inactive,inactive,inactive,inactive,inactive,inactive,inactive
C[C@H]1[C@H](NC(=O)C(=NOC(C)(C)C(=O)O)c2csc(N)n2)C(=O)N1S(=O)(=O)O,inactive,inactive,inactive,inactive,inactive,inactive,inactive,inactive,inactive,inactive
NC1=N[C@@]2(c3cc(NC(=O)c4ccc(F)cn4)ccc3F)COC[C@@H]2CS1,296 nM (active),0.0074 µM (active),833 nM (active),0.122 µM (active),1.87 µM (active),inactive,0.372 µM (active),–,inactive,0.132 µM (active)
C=C1C(=O)[C@@]23C(CC[C@@H]1[C@H]2O)[C@@]12CO[C@]3(O)[C@@H](O)[C@@H]1C(C)(C)CC[C@@H]2O (some centres not stated),8330 nM (active),3.72 µM (active),1660 nM (active),27.3 µM (active),2.09 µM (active),14.8 µM (active),4.69 µM (active),15.2 µM (active),1.48 µM (active),1.66 µM (active)
COc1ccc(-c2nc(N3CCOCC3)c3sc(CN(C)c4ncc(C(=O)NO)cn4)cc3n2)cn1,6.6 nM (active),0.0935 µM (active),1 nM (active),0.0069 µM (active),0.001 µM (active),0.0118 µM (active),0.0066 µM (active),0.0341 µM (active),0.001 µM (active),0.001 µM (active)
CC(C)C(C)C=CC(C)C1CCC2C3=CC=C4CC(O)CCC4(C)C3CCC21C (configuration not stated),inactive,inactive,inactive,inactive,inactive,inactive,inactive,–,inactive,inactive
O=C1c2ccccc2-[n+]2ccc3c([nH]c4ccccc43)c21,833 nM (active),1.18 µM (active),1320 nM (active),2.43 µM (active),0.833 µM (active),9.35 µM (active),2.35 µM (active),1.52 µM (active),5.26 µM (active),1.66 µM (active)
CN(C)CCC(c1ccccc1)c1ccccn1 (configuration not stated),inactive,inactive,inactive,inactive,inactive,inactive,inactive,inactive,inactive,inactive
